The target in this assay is Runt-related transcription factor 1 (Homo sapiens) + Core-binding factor subunit beta (Homo sapiens) (UniProt Q01196+Q13951). The assay can be described thus: qHTS Assay for Compounds Blocking the Interaction Between CBF-beta and RUNX1 for the Treatment of Acute Myeloid Leukemia: SAR for Probe. The note with it: AlphaScreen CBFb-His/RUNX1-biotin binding, biochemical. The source says:
NIH Chemical Genomics Center [NCGC] NIH Molecular Libraries Probe Production centers Network [MLPCN] MLPCN Grant: X01MH083259-01 Assay Submitter (PI): Paul Liu NCGC Assay Overview: Core Binding Factor (CBF) abnormalities are associated with 20-25% of all acute myeloid leukemias (AML), of which 5-10% are further sub classified as acute myelomonocytic leukemia with eosinophilia, also known as M4Eo in the FAB classification scheme. This subtype of leukemia is usually associated with chromosome 16 inversion (p13:q22). Chromosome 16 inversion results in formation of the fusion oncogene CBFB-MYH11, which encodes the fusion protein CBF-beta-SMMHC. […] It has been hypothesized that the interference of CBF-beta and RUNX1 binding could have therapeutic implications for patients with CBF mediated leukemias. […]
NCGC Assay Protocol Summary: Step, Parameter, Description (1) Reagent, 3 uL CBFb-His/RUNX1-biotin mix incubated together for 20 minutes at room temperature (30 nM each) (2) Compound or control, 23 nL compound stock solution (3) Incubation, 15 minutes at Room temperature (4) Reagent, 1 uL 50 ng each of beads (Nickel beads and streptavidin beads) (5) Incubation, 90 minutes at Room temperature (6) Detection, […], Envision reader in AlphaScreenTM mode Keywords: MLSMR, MLPCN, NIH Roadmap, qHTS, NCGC, Core binding factor, CBF, CBF-beta, Acute myeloid leukemia
(qHTS replaces the single test concentration by a dilution series.)

Inconclusive results are not listed. Activity calls are given as the source filed them. Calls follow the shape of the dose curve; as a rule, active = well fitted curve in the direction sought with a large enough effect; inconclusive = small, poorly fitted or top-dose-only effect, or another doubt; inactive = no such curve, though single readings can be large or run the other way.

Runt-related transcription factor 1 (Homo sapiens) + Core-binding factor subunit beta (Homo sapiens), sequence (Q01196 whole entry, looked up): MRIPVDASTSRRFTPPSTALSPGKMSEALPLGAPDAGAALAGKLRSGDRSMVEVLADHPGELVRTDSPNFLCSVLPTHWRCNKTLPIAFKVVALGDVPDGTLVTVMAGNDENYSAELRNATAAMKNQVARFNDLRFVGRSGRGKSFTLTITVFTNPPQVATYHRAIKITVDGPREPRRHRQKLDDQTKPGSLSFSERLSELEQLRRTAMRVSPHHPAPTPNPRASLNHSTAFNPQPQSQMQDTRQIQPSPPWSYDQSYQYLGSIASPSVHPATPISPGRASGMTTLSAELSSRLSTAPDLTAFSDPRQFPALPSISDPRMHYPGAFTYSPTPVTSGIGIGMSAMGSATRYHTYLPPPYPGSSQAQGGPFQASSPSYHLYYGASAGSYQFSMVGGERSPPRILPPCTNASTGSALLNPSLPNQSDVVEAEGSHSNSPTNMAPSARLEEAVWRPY
Runt-related transcription factor 1 (Homo sapiens) + Core-binding factor subunit beta (Homo sapiens), sequence (Q13951 whole entry, looked up): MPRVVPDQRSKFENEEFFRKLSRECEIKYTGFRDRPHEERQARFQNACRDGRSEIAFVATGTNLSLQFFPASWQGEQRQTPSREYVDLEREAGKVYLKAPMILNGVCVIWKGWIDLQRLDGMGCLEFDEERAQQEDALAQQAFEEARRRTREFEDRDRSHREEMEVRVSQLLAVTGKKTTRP

`CN1C(=O)CN=C(c2ccc[nH]2)c2cc(Cl)ccc21` (tested in a mixture with another compound): the Potency is 109 µM (active).

As for `CCN(CC)CCN1C(=O)CN=C(c2ccccn2)c2cc(Cl)ccc21`, the Potency is 21.7 µM (active).

Source of the values: PubChem BioAssay AID504386 (National Center for Advancing Translational Sciences (NCATS), 2011).
